# Measurements: PubChem BioAssay (EPA / NIEHS)
# Results filed as inconclusive are left out. Calls of active or inactive are those of the source. How the source made its calls: active means hit-call score of the fitted dose curve at least 0.9, where 1 is the maximum; inconclusive means response in the unintended direction; inactive means score below 0.9. Peptide text beside a SMILES is read from it.
# Test: ATG_XTT_Cytotoxicity: Cytotoxicity Assessment in the Attagene TRANS-FACTORIAL HepG2 Assay (AID 2283584);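 on AC50: cells exposed to compound for 24 h before reading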
# Protocol: ATG_XTT_Cytotoxicity is a cell-based, single-readout assay that uses HepG2, a human liver cell line, with measurements taken at 24 hours after chemical dosing in a 24-well plate.ATG_XTT_Cytotoxicity is one of one assay component(s) measured or calculated from the ATG_XTT_Cytotoxicity assay. It is designed to make measurements of cell number, a form of viability reporter, as detected with […] signals by XTT cytotoxicity assay technology.Data from the assay component ATG_XTT_Cytotoxicity was analyzed into 1 assay endpoint. This assay endpoint, ATG_XTT_Cytotoxicity, was analyzed in the positive analysis fitting direction relative to DMSO as the negative control and baseline of activity. Using a type of viability reporter, loss-of-signal activity can be used to understand changes in the viability. Furthermore, this assay endpoint can be referred to as a primary readout, because the performed assay has only produced 1 assay endpoint. To generalize the intended target to other relatable targets, this assay endpoint is annotated to the cell cycle intended target family, where the subfamily is cytotoxicity.
# Human liver HepG2 cells are transiently transfected with multiple reporter transcription units (MRTUs) in 6-well plates using FuGene 6 reagent (Roche; 3 ml FuGene/1 mg DNA). The MRTU constructs are regulated by a cis-regulating element (promoter). […] A major difference between the CIS and TRANS system is that in CIS activities of endogenous TFs are measured, whereas the TRANS assay evaluates changes in activities of exogenous, chimeric NR-Gal4 proteins. […] At the end of 24 hour incubation, total RNA was isolated using TriZol reagent (Invitrogen). The isolated RNA is then reverse-transcribed using oligo(dT) primer and Mo-MLV reverse transcriptase (Invitrogen) with DNAse I (Ambion) treatment for 30 min. The one-tenth of the produced cDNA was amplified by PCR using Taq DNA polymerase (Invitrogen) and two reporter sequence-specific primers. The PCR products were fluorescently labeled by primer extension with 6-arboxyfluorescein (6-FAM) 5'-labeled reporter sequence-specific primer (2 min at 95 C, 20 s at 68 C and 10 min at 72 C) and these products were digested with 5U of HpaI (New England Biolabs) for 2h at 37 C. The fragments were purified using Qiaquick PCR columns (Qiagen), analyzed on an ABI 3130xL genetic analyzer (Applied Biosystems) with peak positions identified by using a set of X-rhodamine (ROX)-labeled MapMarker1000 molecular weight standards (BioVentures). The raw capillary electrophoresis data was processed using Attagraph software (Attagene).
Structure (SMILES),outcome,AC50
CC(=O)CCC1=C(C)CCCC1(C)C,inactive,–
CC(=O)CCC=C(C)C,inactive,–
COC(=O)[C@H](Cc1ccccc1)NC(=O)[C@@H](N)CC(=O)O (H-Asp-Phe-OMe),inactive,–
C=C1C[C@H]2[C@@H]3C=C(C)C4=CC(=O)CC[C@]4(C)[C@H]3CC[C@]2(C)[C@@]1(OC(C)=O)C(C)=O,inactive,–
CCCC(CC)c1ccccc1 (stereo not given),inactive,–
O=C(Oc1ccccc1)c1ccccc1C(=O)Oc1ccccc1,inactive,–
CCCCCC(=O)OCC,inactive,–
CCCCCCO,inactive,–
C=C(C)C1CC=C(C)CC1 (stereo not given),inactive,–
COc1cc(O)c(C(=O)c2ccccc2)cc1S(=O)(=O)O,inactive,–
CC(=O)OC/C=C(/C)CCC=C(C)C,inactive,–
c1ccc2sc(SSN3CCOCC3)nc2c1,inactive,–
CC=C(C)C(C)=O,inactive,–
C=CCCCCCCCCOC(C)=O,inactive,–
N=C1C=CC(=C(c2ccc(N)cc2)c2ccc(N)cc2)C=C1,inactive,–
NC(=O)Nc1ccccc1,inactive,–
CCc1occc(=O)c1O,inactive,–
CCOC(=O)OC(=O)OCC,inactive,–
N#CC1(N)CCCCC1,inactive,–
CC1(C)CC(O)CC(C)(C)N1[O],inactive,–

Structure (SMILES),outcome,AC50
CCN1CCCC1=O,inactive,–
CN(C)c1ccc2nc3ccc(=[N+](C)C)cc-3sc2c1,inactive,–
CCCCCCOc1ccc(N)cc1,inactive,–
CC(C)(c1ccccc1)c1ccc(Nc2ccc(C(C)(C)c3ccccc3)cc2)cc1,inactive,–
CC/C=C\CCOC(=O)c1ccccc1O,inactive,–
CCC1COC(=O)O1 (stereo not given),inactive,–
CCCCC/C=C\C/C=C\CCCCCCCC(=O)O,inactive,–
O=C(O)/C=C/c1ccccc1,inactive,–
CC(c1cc(C(C)(C)C)cc(C(C)(C)C)c1O)c1cc(C(C)(C)C)cc(C(C)(C)C)c1O,inactive,–
CN(C)Cc1cc(CN(C)C)c(O)c(CN(C)C)c1,inactive,–
Cc1cc(C)n(CO)n1,inactive,–
C=C(C)C(=O)OCCCCCCCCCCCC,inactive,–
C=CC(C)(O)CC/C=C(\C)CC (stereo not given),inactive,–
COCC(=O)O,inactive,–
CCCCOCC(C)O (stereo not given),inactive,–
O=C(O)c1ccc2c(c1)C(=O)OC2=O,inactive,–
COc1nccnc1CC(C)C,inactive,–
CCCCCCCCCCCCCCCCCCOS(=O)(=O)O,inactive,–
Nc1ncnc2nc[nH]c12,inactive,–
CCCCCCCCCC[N+](C)(CCCCCCCCCC)CCC[Si](OC)(OC)OC,–,43.9 µM (active)
